Laboratory results published in PubChem BioAssay (NCATS).
Results filed as inconclusive are left out. Activity calls are given as the source filed them. Calls come from the whole dose curve; as a rule, active = well fitted curve in the direction sought with a large enough effect; inconclusive = small, poorly fitted or top-dose-only effect, or another doubt; inactive = no such curve, though single readings can be large; an effect the other way counts as inactive or inconclusive.

Key:
[1] = Quantitative High-Throughput drug screen in 47 multiple myeloma cell lines against the NCATS MIPE library collection: ARP1_JJKsccF8 cell viability assay (AID 1918928; note: nearly all actives have a fitted effect of over 40% in size); conditions: ARP1 myeloma cells viability, CellTiter-Glo ATP, 48 h; series mostly up to 45.8 µM
Summary of the method: (§1)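 ATP readout (CellTiter-Glo), 48 h drug incubation, 37 °C/5% CO2, 500 cells per well; normalisation to DMSO (100%) and media-only (0%) controls.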

[2] = Quantitative High-Throughput drug screen in 47 multiple myeloma cell lines against the NCATS MIPE library collection: ARD_JJKsccE7 cell viability assay (AID 1918929); conditions: ARD myeloma cell line viability, CellTiter-Glo, 48 h; series mostly up to 45.8 µM
Summary of the method: (§2)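 CellTiter-Glo ATP luminescence gave viability after 48 h compound treatment at 37C of 500 multiple myeloma cells per well. Normalisation used DMSO-only wells as 100% and media-only wells as 0% viability; primary qHTS of approved and investigational drugs.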

[3] = Quantitative High-Throughput drug screen in 47 multiple myeloma cell lines against the NCATS MIPE library collection: JIM3_ECACC cell viability assay (AID 1918963; note: nearly all actives have a fitted effect of over 35% in size); conditions: JIM3 myeloma viability, CellTiter-Glo ATP, 48 h; series mostly up to 45.8 µM
Summary of the method: (§3)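 Myeloma cell lines, 500 cells per well, exposed to MIPE 4.0 library compounds for 48 h at 37C, 5% CO2. Viability from ATP by CellTiter-Glo luminescence; normalised to DMSO (100%) and media-only (0%) wells.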

[4] = Quantitative High-Throughput drug screen in 47 multiple myeloma cell lines against the NCATS MIPE library collection: INA6_PLB cell viability assay (AID 1918965; note: nearly all actives have a fitted effect of over 55% in size); conditions: INA6 myeloma viability, CellTiter-Glo ATP luminescence, 48 h; series mostly up to 45.8 µM
Summary of the method: as §3

[5] = Quantitative High-Throughput drug screen in 47 multiple myeloma cell lines against the NCATS MIPE library collection: Karpas620_DSMZ cell viability assay (AID 1918959); conditions: Karpas620 myeloma viability, CellTiter-Glo ATP luminescence, 48 h; series mostly up to 45.8 µM; note: nearly all actives have a fitted effect of over 30% in size
Summary of the method: as §3

[6] = Quantitative High-Throughput drug screen in 47 multiple myeloma cell lines against the NCATS MIPE library collection: JIM1_ECACC cell viability assay (AID 1918964); conditions: JIM1 myeloma viability, CellTiter-Glo ATP luminescence, 48 h; series mostly up to 45.8 µM
Summary of the method: as §2

[7] = Quantitative High-Throughput drug screen in 47 multiple myeloma cell lines against the NCATS MIPE library collection: Karpas417_ECACC cell viability assay (AID 1918961); conditions: Karpas417 myeloma viability, CellTiter-Glo ATP luminescence, 48 h; viability (% of DMSO): at 45.8 µM (top of the series)
Summary of the method: as §3

[8] = Quantitative High-Throughput drug screen in 47 multiple myeloma cell lines against the NCATS MIPE library collection: KHM11_PLB cell viability assay (AID 1918962); conditions: KHM11 myeloma cell viability, CellTiter-Glo ATP luminescence, 48 h; series mostly up to 45.8 µM; note: nearly all actives have a fitted effect of over 35% in size
Summary of the method: as §3

[9] = Quantitative High-Throughput drug screen in 47 multiple myeloma cell lines against the NCATS MIPE library collection: KMM1_JCRB cell viability assay (AID 1918960); conditions: KMM1 myeloma viability, CellTiter-Glo ATP luminescence, 48 h; series mostly up to 45.8 µM; note: nearly all actives have a fitted effect of over 30% in size;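 for viability (% of DMSO): 100% = DMSO-treated cells and 0% = medium-only wells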
Summary of the method: as §1

[10] = Quantitative High-Throughput drug screen in 47 multiple myeloma cell lines against the NCATS MIPE library collection: JJN3_DSMZ cell viability assay (AID 1918966; note: nearly all actives have a fitted effect of over 50% in size); conditions: JJN3 myeloma cells viability, CellTiter-Glo ATP, 48 h; series mostly up to 45.8 µM
Summary of the method: as §2
Potency is the fitted concentration of half-maximal effect.

COc1ccccc1N1CCN(CCN(C(=O)C2CCCCC2)c2ccccn2)CC1
active: Potency [2] 1.18 µM | Potency [4] 3.72 µM
inactive: Potency [1] | Potency [3]

NCCCCNCCCN
inactive: Potency [2]
active: Potency [1] 16.6 µM | Potency [5] 18.7 µM | Potency [3] 18.7 µM | Potency [4] 11.8 µM

CNC[C@@H](O)[C@@H](O)[C@H](O)[C@H](O)CO
inactive: Potency [1] | Potency [2] | Potency [5] | Potency [3] | Potency [6]

O=C(CCc1ccc(O)cc1)c1c(O)cc(O)cc1O
active: Potency [1] 1.32 µM | Potency [2] 0.372 µM | Potency [5] 1.32 µM | Potency [7] 0.132 µM | Potency [8] 0.059 µM | Potency [4] 0.418 µM

CC(C)(S)[C@@H](N)C(=O)O
inactive: Potency [1] | Potency [2] | Potency [5] | Potency [3] | Potency [6]

Cc1ccc(S(=O)(=O)NC(=O)NN2CC3CCCC3C2)cc1 (configuration not stated)
active: Potency [1] 26.4 µM | Potency [2] 26.4 µM | Potency [9] 23.5 µM | Potency [3] 23.5 µM | Potency [4] 20.9 µM

CN(C)C(=O)[C@H](O)[C@H](Cc1ccccc1)NC(=O)c1cc2cc(Cl)ccc2[nH]1
inactive: Potency [8]
active: Potency [1] 16.6 µM | Potency [2] 16.6 µM | Potency [4] 0.833 µM

COc1cc(OC)c(C(=O)CCCN2CCCC2)c(OC)c1
active: Potency [10] 0.059 µM
inactive: Potency [1] | Potency [2] | Potency [5] | Potency [7] | Potency [8] | Potency [3]

O=C(OC1C[C@H]2CC[C@@H](C1)[N+]21CCCC1)C(O)(c1ccccc1)c1ccccc1 (some centres not stated)
inactive: Potency [1] | Potency [5] | Potency [9] | Potency [8] | Potency [3] | Potency [6]

CC(C)[C@H](N)C(=O)OCCOCn1cnc2c(=O)[nH]c(N)nc21
inactive: Potency [1] | Potency [2] | Potency [5] | Potency [3] | Potency [10]

CCC[C@@H]1C[C@@H](C(=O)N[C@@H]([C@H]2O[C@H](SC)[C@H](O)[C@@H](O)[C@H]2O)[C@@H](C)O)N(C)C1
inactive: Potency [1] | Potency [2] | Potency [9] | Potency [7] | Potency [8] | Potency [3]

O=Nc1c(-c2c(O)[nH]c3cc(Br)ccc23)[nH]c2ccccc12
active: Potency [1] 14.8 µM | Potency [5] 8.33 µM | Potency [9] 5.26 µM | Potency [8] 4.69 µM | Potency [3] 5.26 µM | Potency [6] 1.32 µM | Potency [4] 0.526 µM

Cc1nc(-c2ccc(OCC(C)C)c(C#N)c2)sc1C(=O)O
inactive: Potency [1] | Potency [2] | Potency [9] | Potency [3] | Potency [6]

O=c1c(O)c(-c2ccc(O)cc2O)oc2cc(O)cc(O)c12
inactive: Potency [1] | Potency [2] | Potency [9] | Potency [7] | Potency [8] | Potency [3]

Cc1cccc(-c2[nH]ncc2-c2ccc3ncccc3n2)n1
inactive: Potency [1] | Potency [2] | Potency [5] | Potency [3]

CCCCCCCCOc1ccccc1C(=O)Nc1ccc(C(=O)OCC[N+](C)(CC)CC)cc1
active: Potency [1] 20.9 µM | Potency [5] 5.9 µM | Potency [4] 18.7 µM
inactive: Potency [2]

C[Se]CCC(N)C(=O)O (configuration not stated)
inactive: Potency [1] | Potency [2] | Potency [9] | Potency [7] | Potency [3] | Potency [6]

Cc1cc2c(s1)Nc1ccccc1N=C2N1CCN(C)CC1
inactive: Potency [1] | Potency [5] | Potency [9] | Potency [7] | Potency [3] | Potency [6]

CN1C(C(=O)Nc2ccccn2)=C(O)c2sccc2S1(=O)=O
inactive: Potency [1] | Potency [5] | Potency [9] | Potency [8] | Potency [3] | Potency [6]

O=C(O)c1cc(=O)c2c(OCC(O)COc3cccc4oc(C(=O)O)cc(=O)c34)cccc2o1
inactive: Potency [1] | Potency [2] | Potency [9] | Potency [3]

CC1(C)CCC(C)(C)c2cc(NC(=O)c3ccc(C(=O)O)cc3)ccc21
inactive: Potency [1] | Potency [6]
active: Potency [2] 13.2 µM | Potency [4] 18.7 µM

Oc1ccc(OCc2ccccc2)cc1
active: Potency [1] 18.7 µM
inactive: Potency [2] | Potency [5] | Potency [7] | Potency [3] | Potency [6]

Cc1c(OCC(F)(F)F)ccnc1CS(=O)c1nc2ccccc2[nH]1 (configuration not stated)
active: Potency [9] 20.9 µM | Potency [3] 16.6 µM
inactive: Potency [1] | Potency [5]

O=C(NC(Cc1cc(=O)[nH]c2ccccc12)C(=O)O)c1ccc(Cl)cc1 (configuration not stated)
active: Potency [10] 9.35 µM
inactive: Potency [1] | Potency [2] | Potency [7]

CC(S)C(=O)NCC(=O)O (configuration not stated)
active: Potency [2] 2.64 µM
inactive: Potency [1] | Potency [7] | Potency [3] | Potency [6] | Potency [10]

N[C@@H](Cc1cc(I)c(Oc2cc(I)c(O)c(I)c2)c(I)c1)C(=O)O
inactive: Potency [1] | Potency [2] | Potency [9] | Potency [7] | Potency [3]
active: Potency [6] 0.0053 µM

C=C(c1ccc(C(=O)O)cc1)c1cc2c(cc1C)C(C)(C)CCC2(C)C
inactive: Potency [1] | Potency [5] | Potency [9]

CCOC(=O)C1=C[C@@H](OC(CC)CC)[C@H](NC(C)=O)[C@@H](N)C1
inactive: Potency [1] | Potency [2] | Potency [5] | Potency [3] | Potency [4]

CCCCC(CC)COC(=O)C(C#N)=C(c1ccccc1)c1ccccc1 (configuration not stated)
inactive: Potency [1] | Potency [5] | Potency [9] | Potency [8] | Potency [3] | Potency [6]
active: viability (% of DMSO) [7] 94.7% | Potency [4] 9.35 µM
